From PubChem
Gal4-VP16 FLuc: Gal4-VP16 reporter inhibition counter-screen | Drosophila S2 Gal4-VP16 UAS-luciferase, luminescence, 20 h | Potency, µM (titrated, usually from 53.6 µM), hits mostly inhibitors | 310,000 compounds, 3.5% hits | AID 2546;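 further: Gal4-VP16 expression switched on by copper sulfate through the metallothionein promoter; nearly all actives have a fitted effect of over 50% in size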
TSHR antag: human thyrotropin receptor antagonism; P16473; TSHR-expressing cells, TSH-stimulated cAMP HTRF, 2 h; active compounds read low; activity change, negative = inhibition, % at 11.5 µM; 330,000 compounds, 0.2% hits; AID 504810;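 active means activity change below a set negative limit, meaning inhibition stronger than a set level, cut at about -70% in these data; inconclusive means activity change between two set negative limits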
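TSHR-expressing cells, 200/well, pre-treated with compound, then stimulated with EC80 TSH (4nM final) for 2 hours at 37 deg C. cAMP measured by competitive HTRF: anti-cAMP cryptate antibody in lysis buffer plus cAMP-d2, read after 30 minutes at room temperature.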
B2AR arrestin: recruits beta-arrestin to the human beta2-adrenergic receptor | beta-arrestin recruitment to beta2AR, cell-based reporter | 330,000 compounds, 0.02% hits | Potency, µM (top dose mostly 46.1 µM), usual class: activators; further: nearly all actives have a fitted effect of over 65% in size
ELG1 DNA repair: ELG1-dependent DNA repair inhibition. 330,000 compounds, 2.3% hits. HEK293T ELG1-luciferase reporter, luminescence, 16 h; DNA damage induced by 5-fluorouridine. Potency, µM (doses to about 46.1 µM), most hits filed as inhibitors; further: nearly all actives have a fitted effect of over 55% in size
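HEK293T cells expressing luciferase-tagged ELG1 (2,000/well) received 5-Fluorouridine plus compound or DMSO for 16 hr at 37 °C. Luciferase was read by ONE-Glo luminescence after 30 min at room temperature.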
RORg inh: blocks mouse ROR gamma transcriptional activity; AID 2551; Potency, µM (top dose mostly 53.6 µM), actives largely listed as inhibitors; 310,000 compounds, 5.4% hits; P51450; Drosophila S2 Gal4-RORgamma UAS-luciferase reporter, 20 h; further: nearly all actives have a fitted effect of over 60% in size
Target sequence (P51450 whole entry, looked up, the tested form may be a part): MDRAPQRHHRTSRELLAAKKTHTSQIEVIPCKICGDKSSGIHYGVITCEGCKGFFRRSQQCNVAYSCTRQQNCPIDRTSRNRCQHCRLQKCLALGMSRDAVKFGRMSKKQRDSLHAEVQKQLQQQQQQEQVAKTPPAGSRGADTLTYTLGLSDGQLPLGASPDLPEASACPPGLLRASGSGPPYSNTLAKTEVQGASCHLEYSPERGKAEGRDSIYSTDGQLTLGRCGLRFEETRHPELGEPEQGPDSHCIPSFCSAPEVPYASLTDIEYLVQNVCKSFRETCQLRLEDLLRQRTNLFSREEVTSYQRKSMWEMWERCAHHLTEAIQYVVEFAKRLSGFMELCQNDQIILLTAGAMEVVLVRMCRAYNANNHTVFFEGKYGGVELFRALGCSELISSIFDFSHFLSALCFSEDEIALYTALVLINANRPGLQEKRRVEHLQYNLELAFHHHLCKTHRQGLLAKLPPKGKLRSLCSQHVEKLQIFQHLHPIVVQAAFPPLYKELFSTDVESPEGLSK
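Drosophila S2 cells stably expressing Gal4-DBD/mouse RORγ fusion under metallothionein promoter plus UAS-luciferase; compound 1 h, then 700 uM CuSO4 induction for 20 h at ambient temperature; inhibition read as reduced luminescence.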
Each line names hits and unclear results; the compound was inactive in the other large screens. A selection: hits, their analogues and other compounds. The true share with any hit is near 7.5%. Unless noted, the call rests on the fitted dose curve; in most records, active means well fitted curve in the direction sought with a large enough effect; inconclusive means small, poorly fitted or top-dose-only effect, or another doubt; inactive means no such curve, though single readings can be large; an effect the other way counts as inactive or inconclusive.

COc1ccccc1NC(=O)c1nnn(CC(=O)Nc2cccc(SC)c2)c1N	Gal4-VP16 FLuc inconclusive, ELG1 DNA repair inconclusive, RORg inh 6.3µM
COC(=O)N=Nc1c(O)n(Cc2ccccc2)c2ccccc12	ELG1 DNA repair inconclusive
CN(C)/C=C(\C#N)C(=O)N/N=C/c1ccc(Cl)cc1	none
O=C(/C=C/c1ccc(Cl)cc1Cl)NC(=S)Nc1ccc(CN2CCOCC2)cc1	Gal4-VP16 FLuc 4.5µM, RORg inh 3.5µM
O=C(c1ccc(N2CCN(C(=O)c3ccc(F)cc3F)CC2)cc1)c1cccc(F)c1	Gal4-VP16 FLuc inconclusive, ELG1 DNA repair 14.6µM
COc1cc(C)ccc1OCCCOc1ccccc1Br	ELG1 DNA repair inconclusive, RORg inh 13µM
CC(C)(C)OC(=O)C[C@H]1C/C=C\C[C@@H](CC(=O)N[C@@H](CO)Cc2ccccc2)C(=O)NC[C@@H](c2ccccc2)OC1=O	ELG1 DNA repair inconclusive (no result: Gal4-VP16 FLuc, RORg inh)
COc1cc(-c2nnc(SCC(=O)N(Cc3ccccc3)C(C)(C)C)o2)cc(OC)c1OC	ELG1 DNA repair 21µM
C=CCn1cnc2c(c1=O)c1nc3ccccc3nc1n2/N=C/c1ccccn1	ELG1 DNA repair 12µM
O=C(c1ccco1)N1CCN(c2ccc([N+](=O)[O-])cc2Cl)CC1	ELG1 DNA repair inconclusive
Oc1ccc(O)cc1	Gal4-VP16 FLuc inconclusive, RORg inh 11.2µM (no result: B2AR arrestin, ELG1 DNA repair)
c1ccc(Cn2c(NCc3ccccn3)nc3ccccc32)cc1	RORg inh 10µM
COC1CCCN(Cc2c(C(=O)N3CCN(C4CCCCC4)CC3)nc3ccccn23)C1 (centres undefined)	none
Cc1ccc(CNC(=O)c2ccc(N3CCC4(CC3)CC(c3ccccc3)=NO4)c([N+](=O)[O-])c2)cc1	ELG1 DNA repair inconclusive
Cc1ccc(C2=NNC(=Nc3ccc(F)cc3)SC2)cc1	Gal4-VP16 FLuc inconclusive, RORg inh inconclusive
N#C/C(=C\c1c[nH]c2ccccc12)C(=O)Nc1ncc(Cc2ccc(Cl)cc2Cl)s1	Gal4-VP16 FLuc 2.2µM, ELG1 DNA repair inconclusive, RORg inh 1.4µM
Cc1ccc(/C=C/C(=O)c2ccccc(=O)c2O)cc1C	Gal4-VP16 FLuc 3.5µM, ELG1 DNA repair 21µM, RORg inh 2.8µM
COc1cccc([C@@H]2Oc3ccc(OC)cc3C[C@H]2OC(=O)NS(=O)(=O)c2ccc(F)cc2)c1	none (no result: TSHR antag, B2AR arrestin, ELG1 DNA repair)
CCOc1ccc(NC(=S)Nc2cccc3ccccc23)cc1	Gal4-VP16 FLuc 8.91µM, ELG1 DNA repair inconclusive, RORg inh 7.94µM
CCCCNS(=O)(=O)c1ccc2nc(SCC(=O)c3ccccc3OC)[nH]c2c1	ELG1 DNA repair 21µM
C/C(Cn1nnc([N+](=O)[O-])n1)=N\NC(=O)c1ccccc1Cl	Gal4-VP16 FLuc inconclusive, RORg inh inconclusive
N=C(N)N=Nc1c(O)[nH]c2ccc(Br)cc12	none
Cc1c(/C=N/NC(=O)C(NC(=O)c2ccc3c(c2)OCO3)C(C)C)c2ccccc2n1C (centres undefined)	none
CC(=O)Nc1sc2c(c1C#N)CCCC2	Gal4-VP16 FLuc inconclusive (no result: TSHR antag, B2AR arrestin, ELG1 DNA repair)
O=C(c1ccncc1)c1ccc(N2CCN(C3CC(=O)N(Cc4cccs4)C3=O)CC2)cc1 (centres undefined)	Gal4-VP16 FLuc inconclusive, ELG1 DNA repair inconclusive
COc1ccc(C(=S)Nc2ccc(C)cc2)cc1	ELG1 DNA repair inconclusive, RORg inh 13µM
C[C@H](NC(=O)c1nc[nH]c1C(=O)N[C@@H](C)C(=O)OC(C)(C)C)C(=O)OCc1ccccc1	Gal4-VP16 FLuc inconclusive, RORg inh inconclusive
Cc1cccc2sc(NNC(=O)c3ccc(S(=O)(=O)N4CC(C)CC(C)C4)cc3)nc12 (centres undefined)	Gal4-VP16 FLuc 1.41µM, ELG1 DNA repair inconclusive, RORg inh 0.708µM
C=CCn1c(N)c(C(=O)Nc2cccc(C)c2)c2nc3ccccc3nc21	none
O=C(/C=C/c1c(F)cccc1Cl)N1CCc2ccccc2C1	ELG1 DNA repair inconclusive, RORg inh 0.4µM
N=C1/C(=C\c2coc3ccccc3c2=O)C(=O)N=C2SC=CN12	none
CCCN1C(=O)c2ccc(C(=O)Nc3cc(C)on3)cc2C1=O	ELG1 DNA repair inconclusive
Cc1ccc(NC(=S)N/C(=N/S(=O)(=O)c2ccccc2)c2ccccc2)cc1	Gal4-VP16 FLuc 13µM, ELG1 DNA repair inconclusive, RORg inh inconclusive
Cc1ccc(O)c(N=Nc2ccc(S(=O)(=O)N3CCOCC3)cc2)c1	none
COc1c(C)cc(S(=O)(=O)NCc2ccccn2)c(C)c1C	ELG1 DNA repair inconclusive
Cc1cccc(NC(=O)[C@@H]2CCCN2C(=O)OC(C)(C)C)c1	none
Clc1ccc(OCc2cn3ccccc3n2)c2ncccc12	Gal4-VP16 FLuc inconclusive, ELG1 DNA repair inconclusive, RORg inh 11µM
Cc1cccc(OCC(=O)Nc2cc(C)c(C)cc2O)c1	RORg inh 3.55µM
COc1cc(/C=C(\C#N)C(=O)Nc2ccc3c(c2)OCCO3)ccc1O	Gal4-VP16 FLuc inconclusive, RORg inh inconclusive
CC(C)C[C@@H](CC(=O)N[C@@H](CCC(=O)O)CC(=O)O)NC(=O)[C@@H]1CNCC[C@H]1NC(=O)C[C@H](CCCN)NC(=O)C[C@H](Cc1ccccc1)NC(=O)[C@@H]1CNCC[C@H]1N	none (no result: TSHR antag, B2AR arrestin, ELG1 DNA repair)
O=c1c(N2CCOCC2)c(N2CCOCC2)c1=O	none
Cc1csc(NC(=O)c2cc3c(s2)CCC3)n1	Gal4-VP16 FLuc 8.9µM, ELG1 DNA repair inconclusive, RORg inh 2µM
CCN(CC(=O)Nc1ccc2c(c1)OCO2)Cc1nc2ccccc2c(=O)[nH]1	Gal4-VP16 FLuc 7.1µM, ELG1 DNA repair inconclusive, RORg inh 2.5µM
CC1(C)N([O-])c2cc([N+](=O)[O-])ccc2[N+]1=O	Gal4-VP16 FLuc inconclusive, RORg inh 20µM
COc1ccccc1NC(=O)N(Cc1ccc2c(c1)OCO2)Cc1nc2ccccc2c(=O)[nH]1	ELG1 DNA repair inconclusive, RORg inh inconclusive
CNC(=O)c1ccc(NC(=O)C2CCN(c3ncnc4sc(C)c(C)c34)CC2)cc1	ELG1 DNA repair 9.2µM
CC(=O)NCCNc1ncnc2ccc(-c3ccccc3C(F)(F)F)cc12	none (no result: TSHR antag, B2AR arrestin, ELG1 DNA repair)
CC(=O)n1cc(/C=N/NC(=O)c2ccccc2O)c2ccccc21	Gal4-VP16 FLuc 3.55µM, RORg inh 2.82µM
CN1C(=O)/C(=C/c2ccc(OCc3ccc(F)cc3)cc2)NC1=S	Gal4-VP16 FLuc inconclusive, RORg inh inconclusive
